The supplement of paper PMC11732987, “Enantioselective OTUD7B fragment discovery through chemoproteomics screening and high-throughput optimisation” (Communications Chemistry, 2025)

How the values were obtained:
Assay in all cases: log2 ratio of Biotin-Ahx-Ub-VS probe labelling (fragment/DMSO); higher = less target engagement (more negative = stronger competition), active = hit call of the paper (q ≤ 0.05, log2 ratio ≤ -1)
Settings in all cases: compound concentration: 200 uM; treatment time: 3 h
[1] = molecular target: T1, USP19 (UniProt O94966)
T1 sequence (whole entry): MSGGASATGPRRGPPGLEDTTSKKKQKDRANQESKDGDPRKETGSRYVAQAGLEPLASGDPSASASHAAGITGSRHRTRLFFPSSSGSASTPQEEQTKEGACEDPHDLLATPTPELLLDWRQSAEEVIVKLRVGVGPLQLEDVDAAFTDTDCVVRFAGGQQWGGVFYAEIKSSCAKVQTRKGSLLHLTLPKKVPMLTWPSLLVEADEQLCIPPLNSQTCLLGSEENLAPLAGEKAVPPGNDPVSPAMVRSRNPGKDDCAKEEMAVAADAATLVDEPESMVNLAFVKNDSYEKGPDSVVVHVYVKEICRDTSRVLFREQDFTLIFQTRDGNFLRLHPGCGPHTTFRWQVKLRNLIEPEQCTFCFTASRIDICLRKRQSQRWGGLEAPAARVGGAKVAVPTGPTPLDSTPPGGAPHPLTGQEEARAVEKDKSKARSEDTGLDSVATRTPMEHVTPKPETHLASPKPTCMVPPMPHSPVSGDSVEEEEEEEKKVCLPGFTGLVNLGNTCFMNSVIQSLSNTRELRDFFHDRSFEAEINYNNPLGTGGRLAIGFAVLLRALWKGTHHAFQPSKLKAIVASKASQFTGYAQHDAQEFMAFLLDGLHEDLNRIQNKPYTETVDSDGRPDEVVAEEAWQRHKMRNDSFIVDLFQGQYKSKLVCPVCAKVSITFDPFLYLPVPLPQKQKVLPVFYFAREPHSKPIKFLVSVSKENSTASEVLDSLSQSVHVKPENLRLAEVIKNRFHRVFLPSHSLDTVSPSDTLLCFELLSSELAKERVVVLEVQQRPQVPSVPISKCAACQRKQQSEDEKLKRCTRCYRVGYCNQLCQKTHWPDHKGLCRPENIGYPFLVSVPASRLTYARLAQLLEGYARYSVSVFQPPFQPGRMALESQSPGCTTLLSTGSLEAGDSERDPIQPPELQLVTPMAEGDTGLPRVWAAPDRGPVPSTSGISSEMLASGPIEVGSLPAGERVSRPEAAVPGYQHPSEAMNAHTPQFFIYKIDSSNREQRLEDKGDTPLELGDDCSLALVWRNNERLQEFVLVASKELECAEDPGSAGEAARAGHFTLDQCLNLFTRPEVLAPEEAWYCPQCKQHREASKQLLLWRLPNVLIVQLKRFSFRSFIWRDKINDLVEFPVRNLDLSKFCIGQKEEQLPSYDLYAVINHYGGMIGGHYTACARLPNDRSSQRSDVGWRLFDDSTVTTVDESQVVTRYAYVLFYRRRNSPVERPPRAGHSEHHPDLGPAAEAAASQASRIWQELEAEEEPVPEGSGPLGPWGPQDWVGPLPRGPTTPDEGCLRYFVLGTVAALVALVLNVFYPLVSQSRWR
In short: (§1)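 Average log2 ratios of fragment over vehicle were obtained by unpaired t-test from global-median-normalised Spectronaut label-free quantities. Proteins with ≥2 unique peptides were included. HEK293T lysate (495 µg per sample) was treated in triplicate with fragment at 200 µM or vehicle for 3 h, then with Biotin-Ahx-Ub-VS at 0.5 µM final for 1 h, and labelled DUBs were NeutrAvidin-enriched and run by diaPASEF LC-MS/MS.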

[2] = molecular target: T2, USP22 (UniProt Q9UPT9)
T2 sequence (whole entry): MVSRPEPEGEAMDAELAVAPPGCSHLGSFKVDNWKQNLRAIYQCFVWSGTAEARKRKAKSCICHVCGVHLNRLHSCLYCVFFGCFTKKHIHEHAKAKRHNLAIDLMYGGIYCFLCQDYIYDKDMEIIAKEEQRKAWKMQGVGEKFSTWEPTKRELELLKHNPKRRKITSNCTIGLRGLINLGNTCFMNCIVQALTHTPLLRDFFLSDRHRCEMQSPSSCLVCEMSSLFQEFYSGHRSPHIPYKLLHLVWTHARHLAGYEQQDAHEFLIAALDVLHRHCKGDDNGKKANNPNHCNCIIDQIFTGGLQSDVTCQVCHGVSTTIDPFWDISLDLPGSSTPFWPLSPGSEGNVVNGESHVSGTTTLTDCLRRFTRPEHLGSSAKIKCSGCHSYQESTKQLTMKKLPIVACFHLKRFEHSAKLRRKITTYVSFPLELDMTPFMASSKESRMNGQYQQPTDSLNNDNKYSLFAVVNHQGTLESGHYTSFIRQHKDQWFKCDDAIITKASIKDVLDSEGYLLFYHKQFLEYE
In short: as §1

[3] = molecular target: USP24 (UniProt Q9UPU5)
Chain of USP24 (Q9UPU5 whole entry): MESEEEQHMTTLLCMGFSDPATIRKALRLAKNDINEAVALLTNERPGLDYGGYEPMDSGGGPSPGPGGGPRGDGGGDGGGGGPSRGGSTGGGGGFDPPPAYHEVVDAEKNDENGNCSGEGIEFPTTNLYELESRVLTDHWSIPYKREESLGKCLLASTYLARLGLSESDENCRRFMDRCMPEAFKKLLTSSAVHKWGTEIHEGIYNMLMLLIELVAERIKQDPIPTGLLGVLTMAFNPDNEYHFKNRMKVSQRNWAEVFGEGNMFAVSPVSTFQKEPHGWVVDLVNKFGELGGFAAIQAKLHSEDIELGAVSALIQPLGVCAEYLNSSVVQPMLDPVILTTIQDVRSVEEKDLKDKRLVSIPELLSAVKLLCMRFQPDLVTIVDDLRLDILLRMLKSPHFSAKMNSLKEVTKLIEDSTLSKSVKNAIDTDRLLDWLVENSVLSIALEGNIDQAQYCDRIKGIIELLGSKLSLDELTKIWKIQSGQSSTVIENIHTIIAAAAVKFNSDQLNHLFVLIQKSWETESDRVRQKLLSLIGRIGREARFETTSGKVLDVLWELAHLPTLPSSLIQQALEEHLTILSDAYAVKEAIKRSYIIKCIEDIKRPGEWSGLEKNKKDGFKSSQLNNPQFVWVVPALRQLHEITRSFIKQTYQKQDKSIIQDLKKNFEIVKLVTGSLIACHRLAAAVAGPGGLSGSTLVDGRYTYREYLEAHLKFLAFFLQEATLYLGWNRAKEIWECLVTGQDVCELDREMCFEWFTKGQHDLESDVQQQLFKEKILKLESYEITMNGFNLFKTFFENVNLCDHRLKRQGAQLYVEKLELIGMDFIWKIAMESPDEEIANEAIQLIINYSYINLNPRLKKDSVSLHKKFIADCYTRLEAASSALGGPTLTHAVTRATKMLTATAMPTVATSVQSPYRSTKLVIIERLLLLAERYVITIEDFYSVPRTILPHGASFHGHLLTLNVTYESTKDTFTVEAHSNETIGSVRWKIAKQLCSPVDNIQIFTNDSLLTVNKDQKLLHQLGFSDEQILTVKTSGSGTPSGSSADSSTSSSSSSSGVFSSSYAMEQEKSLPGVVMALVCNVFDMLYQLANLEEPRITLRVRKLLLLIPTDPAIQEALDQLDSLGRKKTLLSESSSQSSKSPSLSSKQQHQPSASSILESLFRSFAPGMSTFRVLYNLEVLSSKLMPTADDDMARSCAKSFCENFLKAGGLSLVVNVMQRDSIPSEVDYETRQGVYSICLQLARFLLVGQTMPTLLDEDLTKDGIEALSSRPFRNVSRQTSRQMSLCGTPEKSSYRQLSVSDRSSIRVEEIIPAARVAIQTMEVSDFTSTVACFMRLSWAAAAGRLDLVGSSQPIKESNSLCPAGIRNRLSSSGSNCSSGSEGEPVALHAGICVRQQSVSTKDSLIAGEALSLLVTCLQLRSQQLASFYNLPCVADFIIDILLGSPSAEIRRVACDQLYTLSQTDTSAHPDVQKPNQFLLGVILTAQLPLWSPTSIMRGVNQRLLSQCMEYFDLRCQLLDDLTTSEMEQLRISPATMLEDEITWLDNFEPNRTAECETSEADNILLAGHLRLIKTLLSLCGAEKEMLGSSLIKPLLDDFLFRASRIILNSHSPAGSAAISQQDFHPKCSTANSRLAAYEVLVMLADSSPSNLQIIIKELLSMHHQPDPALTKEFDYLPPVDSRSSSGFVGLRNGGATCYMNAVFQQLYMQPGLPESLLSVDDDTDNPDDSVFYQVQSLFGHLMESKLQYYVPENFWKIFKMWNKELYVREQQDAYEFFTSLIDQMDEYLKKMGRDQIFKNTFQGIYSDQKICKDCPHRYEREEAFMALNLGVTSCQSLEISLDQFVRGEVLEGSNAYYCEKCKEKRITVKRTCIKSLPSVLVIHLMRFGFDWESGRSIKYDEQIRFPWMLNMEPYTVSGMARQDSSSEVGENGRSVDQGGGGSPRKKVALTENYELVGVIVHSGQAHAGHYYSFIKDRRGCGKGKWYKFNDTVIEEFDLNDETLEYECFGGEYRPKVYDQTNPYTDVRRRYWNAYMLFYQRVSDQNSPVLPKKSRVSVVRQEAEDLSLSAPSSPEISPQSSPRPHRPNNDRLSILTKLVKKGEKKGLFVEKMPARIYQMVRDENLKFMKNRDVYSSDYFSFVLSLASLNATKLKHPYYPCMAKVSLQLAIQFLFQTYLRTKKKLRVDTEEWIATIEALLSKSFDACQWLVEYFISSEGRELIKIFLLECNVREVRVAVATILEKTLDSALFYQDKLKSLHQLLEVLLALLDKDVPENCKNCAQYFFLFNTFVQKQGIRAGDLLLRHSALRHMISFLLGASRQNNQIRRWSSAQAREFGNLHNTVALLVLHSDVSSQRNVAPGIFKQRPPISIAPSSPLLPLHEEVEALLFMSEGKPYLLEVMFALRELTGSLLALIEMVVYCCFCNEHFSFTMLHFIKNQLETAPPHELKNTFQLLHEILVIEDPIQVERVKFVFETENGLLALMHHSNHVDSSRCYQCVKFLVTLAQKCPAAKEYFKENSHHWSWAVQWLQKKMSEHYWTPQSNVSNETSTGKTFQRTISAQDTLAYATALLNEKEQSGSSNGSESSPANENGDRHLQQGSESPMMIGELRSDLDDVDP
In short: as §1

[4] = molecular target: T3, USP25 (UniProt Q9UHP3)
T3 sequence (whole entry): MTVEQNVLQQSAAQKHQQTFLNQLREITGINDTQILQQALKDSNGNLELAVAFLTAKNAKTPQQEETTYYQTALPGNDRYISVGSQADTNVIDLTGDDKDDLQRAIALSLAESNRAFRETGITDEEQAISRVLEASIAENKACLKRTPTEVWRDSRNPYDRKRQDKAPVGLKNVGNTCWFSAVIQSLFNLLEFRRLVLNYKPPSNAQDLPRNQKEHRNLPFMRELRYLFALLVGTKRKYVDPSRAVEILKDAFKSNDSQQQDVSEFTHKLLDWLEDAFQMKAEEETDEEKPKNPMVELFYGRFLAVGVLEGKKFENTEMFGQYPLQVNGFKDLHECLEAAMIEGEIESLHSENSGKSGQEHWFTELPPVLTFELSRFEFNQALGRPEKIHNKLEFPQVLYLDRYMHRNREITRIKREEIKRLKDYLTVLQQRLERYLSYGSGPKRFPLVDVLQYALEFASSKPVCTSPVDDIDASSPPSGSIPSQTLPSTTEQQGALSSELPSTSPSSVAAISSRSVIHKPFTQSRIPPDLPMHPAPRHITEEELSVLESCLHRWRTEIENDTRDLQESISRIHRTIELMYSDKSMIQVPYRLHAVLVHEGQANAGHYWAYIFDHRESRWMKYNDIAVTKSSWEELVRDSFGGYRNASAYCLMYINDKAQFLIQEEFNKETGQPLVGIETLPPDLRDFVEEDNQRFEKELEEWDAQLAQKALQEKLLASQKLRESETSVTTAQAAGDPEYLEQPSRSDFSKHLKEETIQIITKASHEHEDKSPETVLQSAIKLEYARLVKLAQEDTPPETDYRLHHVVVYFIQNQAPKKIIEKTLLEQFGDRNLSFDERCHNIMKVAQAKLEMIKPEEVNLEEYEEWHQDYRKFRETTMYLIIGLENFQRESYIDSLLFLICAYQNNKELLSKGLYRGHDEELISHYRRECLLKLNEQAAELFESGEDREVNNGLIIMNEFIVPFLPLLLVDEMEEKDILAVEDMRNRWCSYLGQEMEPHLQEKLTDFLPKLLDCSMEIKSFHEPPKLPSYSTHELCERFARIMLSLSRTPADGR
In short: as §1

[5] = molecular target: T4, USP28 (UniProt Q96RU2)
T4 sequence (whole entry): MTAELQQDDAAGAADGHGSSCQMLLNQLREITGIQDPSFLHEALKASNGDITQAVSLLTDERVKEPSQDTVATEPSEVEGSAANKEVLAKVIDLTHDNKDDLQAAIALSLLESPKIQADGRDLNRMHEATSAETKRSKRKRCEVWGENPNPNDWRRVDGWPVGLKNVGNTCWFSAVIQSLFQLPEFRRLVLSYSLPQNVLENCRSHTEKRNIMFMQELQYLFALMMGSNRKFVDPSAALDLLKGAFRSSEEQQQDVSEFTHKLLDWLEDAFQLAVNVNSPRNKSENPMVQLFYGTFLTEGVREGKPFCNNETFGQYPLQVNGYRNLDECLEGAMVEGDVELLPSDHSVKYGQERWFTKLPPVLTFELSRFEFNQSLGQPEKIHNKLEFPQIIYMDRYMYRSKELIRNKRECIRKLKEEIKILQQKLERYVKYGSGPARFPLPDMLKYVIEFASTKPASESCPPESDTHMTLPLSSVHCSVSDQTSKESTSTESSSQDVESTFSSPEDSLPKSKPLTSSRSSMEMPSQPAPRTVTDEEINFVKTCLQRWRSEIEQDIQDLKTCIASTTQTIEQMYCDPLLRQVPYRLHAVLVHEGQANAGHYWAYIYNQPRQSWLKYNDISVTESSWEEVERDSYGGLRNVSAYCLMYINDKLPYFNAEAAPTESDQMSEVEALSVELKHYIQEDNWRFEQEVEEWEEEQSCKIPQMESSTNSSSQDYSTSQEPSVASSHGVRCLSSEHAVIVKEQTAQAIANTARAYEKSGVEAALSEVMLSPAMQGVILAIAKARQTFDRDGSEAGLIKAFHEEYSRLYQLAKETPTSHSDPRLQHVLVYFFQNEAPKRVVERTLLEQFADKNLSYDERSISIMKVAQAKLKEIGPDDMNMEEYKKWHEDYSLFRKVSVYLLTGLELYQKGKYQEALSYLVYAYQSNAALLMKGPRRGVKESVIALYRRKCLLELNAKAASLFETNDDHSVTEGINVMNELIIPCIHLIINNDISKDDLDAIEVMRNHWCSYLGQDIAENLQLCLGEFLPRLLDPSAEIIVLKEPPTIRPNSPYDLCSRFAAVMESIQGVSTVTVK
In short: as §1

Measured: log2 ratio of Biotin-Ahx-Ub-VS probe labelling

Cc1nc(-c2cccc(NC(=O)CCl)c2)cs1
inactive: [1] -0.375 | [2] -0.0833 | [3] -0.903 | [4] -0.554 | [5] -0.634
